From PubChem BioAssay
FGF22 binding – binders of recombinant human FGF22 by thermal shift; Q9HCT0; activity (Tm shift, normalised), % at 9.99 µM; SYPRO orange fluorescence; percent of sucrose octasulfate shift, DMSO zero; hit rate 1.5% among 340,000; AID 651658;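 active means mean Tm shift, scaled 0 neutral to 100 positive control, at about 1.3% or above, every replicate too, limit read from the data; inconclusive means no clear call, values can overlap the other calls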
Target sequence (Q9HCT0 whole entry, looked up): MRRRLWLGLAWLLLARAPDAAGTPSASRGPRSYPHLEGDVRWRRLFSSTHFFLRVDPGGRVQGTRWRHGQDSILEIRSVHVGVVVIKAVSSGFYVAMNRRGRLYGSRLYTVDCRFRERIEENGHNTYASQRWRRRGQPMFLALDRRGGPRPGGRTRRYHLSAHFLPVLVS
DENV2 CPE rescue – protects cells from dengue virus 2 cytopathic effect | DENV2-infected cells, cytopathic effect rescue, plate reader | CPE inhibition, % at 9.99 µM | hit rate 1.7% among 350,000 | AID 651640; in the data active means CPE inhibition above about 20%, passing the limit was not always enough; inconclusive means no clear call, values can overlap the other calls; tested in BHK-21 cells;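 further: 0% = median of neutral control wells and 100% = median of positive control wells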
ERAP1 inh – blocks human ERAP1 aminopeptidase activity. Q9NZ08. recombinant ERAP1, Leu-AMC fluorescence, 60 min. inhibition, % at 10.7 µM. hit rate 0.15% among 340,000;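 active means mean replicate inhibition of at least 30%, or all replicates individually reaching that 30% level; inactive means mean below 30% and not every replicate reaching it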;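 further: 0% = neutral control wells and 100% = L-leucinethiol positive control wells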
RAD52 anneal inh – blocks human RAD52 DNA annealing. recombinant RAD52 DNA annealing, FRET fluorescence. inhibition, % at 18.7 µM. hit rate 0.46% among 360,000. AID 651710. P43351;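 active means every replicate showing at least 50% inhibition; inconclusive means mean inhibition at least 50% but not in every replicate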
Target sequence (P43351 whole entry, looked up): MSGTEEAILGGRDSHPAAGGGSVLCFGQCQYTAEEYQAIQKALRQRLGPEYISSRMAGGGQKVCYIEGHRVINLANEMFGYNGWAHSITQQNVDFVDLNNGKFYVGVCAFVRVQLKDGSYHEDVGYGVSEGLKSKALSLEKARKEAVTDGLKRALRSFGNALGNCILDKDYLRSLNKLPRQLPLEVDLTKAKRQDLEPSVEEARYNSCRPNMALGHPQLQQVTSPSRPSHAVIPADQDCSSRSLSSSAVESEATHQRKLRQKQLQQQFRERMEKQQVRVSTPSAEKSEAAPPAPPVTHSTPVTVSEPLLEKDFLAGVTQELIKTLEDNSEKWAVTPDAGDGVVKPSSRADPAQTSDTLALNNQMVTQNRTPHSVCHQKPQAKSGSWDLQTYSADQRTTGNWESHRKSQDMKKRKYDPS
AF4-AF9 inh – MLL-AF4/AF9 protein interaction inhibition. P42568. AlphaScreen, biotin-AF4 peptide binding to FLAG-AF9. inhibition, % at 10 µM. hit rate 0.47% among 350,000. AID 651704;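 active means every replicate reaching a set inhibition limit, whatever the replicate mean, cut at about 25% in these data; inconclusive means mean inhibition reaches that limit but some replicates miss it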;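 further: 0% = plate neutral control median and 100% = total signal loss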
Starred values were filed as active, the others as inactive; ! = not confirmed by another sample. Most compounds without a hit are left out; they make up all but 4% or so of the library.

Screening C[C@@H]1CN([C@H](C)CO)C(=O)c2cc(C#CCN(C)C)cnc2O[C@@H]1CN(C)C(=O)c1cccnc1 returned FGF22 binding 0, DENV2 CPE rescue inconclusive, ERAP1 inh -1, RAD52 anneal inh -13 and AF4-AF9 inh -5.
`COc1ccc(S(=O)(=O)Nc2ccc3c(c2)CC(=O)N([C@H](C)CO)C[C@H](C)[C@@H](CN(C)C(=O)Nc2ccc4c(c2)OCO4)O3)cc1` gave FGF22 binding 0, DENV2 CPE rescue 26*, ERAP1 inh 4, RAD52 anneal inh -16 and AF4-AF9 inh 2.
CCOC(=O)[C@H]1[C@H]2COc3ccc(Cl)cc3[C@H]2N2C(=O)CNC(=O)[C@@]12C was read as FGF22 binding 0, DENV2 CPE rescue 2, ERAP1 inh 1, RAD52 anneal inh -7 and AF4-AF9 inh -8.
Screening CCOC(=O)C1=C[C@@H](CC)N(S(=O)(=O)c2ccc(C)cc2)[C@H]1c1cccc(Cl)c1 returned FGF22 binding 41, DENV2 CPE rescue -4, ERAP1 inh 6, RAD52 anneal inh 1 and AF4-AF9 inh -4.
Screening COc1cc2c(cc1OC)[C@@]1(c3ccccc3)CCCC[C@H]1[C@@H]2NC(=O)C(F)(F)F returned FGF22 binding 0, DENV2 CPE rescue 20*, ERAP1 inh -2 and RAD52 anneal inh -1.
Screening O=C(N1CCOCC1)C1(S(=O)(=O)c2ccccc2)CC=CC1 returned FGF22 binding 0, DENV2 CPE rescue 11, ERAP1 inh 3, RAD52 anneal inh -4 and AF4-AF9 inh -5.
N#Cc1ccc(-c2ccc([C@H]3[C@H](CO)N4CCCCN(S(=O)(=O)c5ccccc5)C[C@@H]34)cc2)cc1 was read as FGF22 binding 0, DENV2 CPE rescue 34*, ERAP1 inh 1, RAD52 anneal inh -29 and AF4-AF9 inh 1.
COc1ccc(C(=O)NCCNc2nc3c(C)cccc3cc2C#N)cc1 was read as FGF22 binding 0, DENV2 CPE rescue 3, ERAP1 inh 11, RAD52 anneal inh -5 and AF4-AF9 inh -5.
For COc1cccc(S(=O)(=O)N2C[C@@H]3N[C@H](C2)C3c2ccc(/C=C/c3ccccc3)cc2)c1 (some centres undefined) the results were DENV2 CPE rescue 0, ERAP1 inh 0, RAD52 anneal inh 58*! and AF4-AF9 inh -2.
For COc1ccc(S(=O)(=O)Nc2ccc3c(c2)C(=O)N([C@H](C)CO)C[C@H](C)[C@H](CN(C)C(=O)Nc2c(C)noc2C)OCCCC[C@H](C)O3)cc1 the results were FGF22 binding 1.3*, DENV2 CPE rescue -10, ERAP1 inh -1, RAD52 anneal inh -15 and AF4-AF9 inh -5.
`CC(C)c1ccc(S(=O)(=O)N2CCN(C(=O)c3ccco3)CC2)cc1` gave FGF22 binding 44*, DENV2 CPE rescue 9, ERAP1 inh 8, RAD52 anneal inh -5 and AF4-AF9 inh 0.
For C[C@H]1CN([C@@H](C)CO)C(=O)c2cc(-c3cccc(C#N)c3)cnc2O[C@H]1CN(C)C(=O)c1cnccn1 the results were FGF22 binding 0, DENV2 CPE rescue 6, RAD52 anneal inh 10 and AF4-AF9 inh -4.
Screening COc1ccc2c3c([nH]c2c1)[C@@H](CO)N(C(=O)C1CCC1)CC31CCN(C(=O)c2ccccn2)CC1 returned FGF22 binding 0, DENV2 CPE rescue 5, ERAP1 inh 3, RAD52 anneal inh 7 and AF4-AF9 inh -4.
Screening O=C(C[C@H]1C=C[C@@H](NS(=O)(=O)c2ccc(F)cc2)[C@@H](CO)O1)NCc1ccc(Cl)c(Cl)c1 returned FGF22 binding 0, DENV2 CPE rescue 3, ERAP1 inh 0, RAD52 anneal inh -2 and AF4-AF9 inh -1.
`COc1ccc(C(=O)N2C[C@H]3[C@@H](c4ccccc42)[C@@H](CO)N3Cc2ccc(Cl)cc2)cc1` gave FGF22 binding 0, DENV2 CPE rescue -13, ERAP1 inh 1, RAD52 anneal inh 11 and AF4-AF9 inh -1.
NCCCC[C@H]1CNC(=O)C(=O)N1CCCCC1CCCCC1 was read as FGF22 binding 0, DENV2 CPE rescue 14, ERAP1 inh 5, RAD52 anneal inh 0 and AF4-AF9 inh 6.
Screening O=C(CCc1ccccc1)Nc1ccccc1C(F)(F)F returned FGF22 binding 44*, DENV2 CPE rescue 0, ERAP1 inh 3, RAD52 anneal inh -9 and AF4-AF9 inh -4.
For CCS(=O)(=O)N1CCC2(CC1)OCCN2S(=O)(=O)c1ccccc1 the results were FGF22 binding 0, DENV2 CPE rescue 39*, ERAP1 inh -1, RAD52 anneal inh 0 and AF4-AF9 inh -6.
For COc1ccc(OC)c(N=C(N)N=C(N)N)c1 the results were FGF22 binding 0, DENV2 CPE rescue -13, ERAP1 inh 5, RAD52 anneal inh -2 and AF4-AF9 inh 5.
For CC(C)(C)[C@H]1C=C(C(=O)N2CCCCCCC2)O[C@@H](OCc2ccc(CO)cc2)C1 the results were FGF22 binding 0, DENV2 CPE rescue 29*, ERAP1 inh -2, RAD52 anneal inh 5 and AF4-AF9 inh -2.
For C[C@H](CO)N1C[C@H](C)[C@H](CN(C)CC2CCOCC2)Oc2cc(C#Cc3ccccc3F)ccc2S1(=O)=O the results were FGF22 binding 0, DENV2 CPE rescue 0, RAD52 anneal inh -43 and AF4-AF9 inh 4.
Screening O=S(=O)(c1ccc(F)cc1)N1CCCCN2[C@H](CO)[C@H](c3ccc(C#CC4CCCC4)cc3)[C@H]2C1 returned FGF22 binding -1, DENV2 CPE rescue 5, ERAP1 inh 3, RAD52 anneal inh 58* and AF4-AF9 inh 6.
CCS(=O)(=O)Nc1cccc(C2=NN(C(C)=O)C(c3cccs3)C2)c1 (centres undefined) was read as FGF22 binding 43*, DENV2 CPE rescue 0, ERAP1 inh -2, RAD52 anneal inh -9 and AF4-AF9 inh 0.
For Cc1[nH]nc2c1C(c1cccs1)C1=C(CCCC1=O)N2 (centres undefined) the results were FGF22 binding 43*, DENV2 CPE rescue 2, ERAP1 inh 2, RAD52 anneal inh -9 and AF4-AF9 inh 1.
Screening C[C@@H]1CN([C@H](C)CO)C(=O)c2cc(NC(=O)c3ccccc3)ccc2O[C@@H](C)CCCCO[C@@H]1CN(C)S(=O)(=O)c1ccc(Cl)cc1 returned FGF22 binding -1, DENV2 CPE rescue 10, ERAP1 inh 1, RAD52 anneal inh -50 and AF4-AF9 inh 0.
For Cc1ccc(-c2ccc3c(c2)O[C@@H](CN(C)C)[C@H](C)CN([C@@H](C)CO)S3(=O)=O)cc1 the results were FGF22 binding 0, DENV2 CPE rescue -12, ERAP1 inh 2, RAD52 anneal inh 8 and AF4-AF9 inh -7.
For COC(=O)[C@]12CCCCC=C1N(CCC1=CCCCC1)C(=O)[C@H](CC(=O)NCc1cccc(C(F)(F)F)c1)C2 the results were FGF22 binding 0, DENV2 CPE rescue 51*, ERAP1 inh 0, RAD52 anneal inh 4 and AF4-AF9 inh -1.
For COc1ccc(S(=O)(=O)Nc2ccc3c(c2)C(=O)N([C@H](C)CO)C[C@@H](C)[C@@H](CN(C)S(=O)(=O)c2cn(C)cn2)OCCCC[C@H](C)O3)cc1 the results were FGF22 binding -1, DENV2 CPE rescue 53*, ERAP1 inh 0, RAD52 anneal inh -7 and AF4-AF9 inh 0.
For O=C(N/N=C/c1c[nH]c2ccccc12)c1ccncc1 the results were FGF22 binding 0, DENV2 CPE rescue -4, ERAP1 inh -1, RAD52 anneal inh -4 and AF4-AF9 inh 6.
Cc1ccc(/C=N/NC(=O)c2ccc(-n3cnnn3)cc2)cc1 was read as FGF22 binding 0, DENV2 CPE rescue 32*, ERAP1 inh 0, RAD52 anneal inh -4 and AF4-AF9 inh 2.
